The record followed here is paper PMC7862700, “An all-to-all approach to the identification of sequence-specific readers for epigenetic DNA modifications on cytosine”.

Test in all cases: DAPPL (digital affinity profiling via proximity ligation, sequencing); 10 mM Tris-HCl pH 7.5, 50 mM NaCl, 1 mM DTT, 4% glycerol, room temperature, 30 min; GST-TFs on glutathione beads, 16-mer random dsDNA library, 0.1% formaldehyde crosslink after washing; high values mean tight binding
Test [1] addresses T1, FEV (Homo sapiens, UniProt Q99581 1-238).
T1 sequence: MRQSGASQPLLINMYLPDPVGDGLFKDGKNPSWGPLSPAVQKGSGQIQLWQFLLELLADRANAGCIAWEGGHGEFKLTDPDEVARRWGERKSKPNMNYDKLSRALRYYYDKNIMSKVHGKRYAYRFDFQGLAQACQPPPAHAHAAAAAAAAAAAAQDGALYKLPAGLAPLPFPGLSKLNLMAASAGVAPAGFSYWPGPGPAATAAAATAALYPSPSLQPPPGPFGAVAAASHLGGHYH
The settings on record: protein: recombinant; tags: N-terminal GST; dsDNA, one strand shown. The method in brief:
(§1)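 Pools were built from human transcription factors expressed in yeast as GST fusions, captured on glutathione beads and DNA-barcoded, along with a tag-only sample. Incubation with 200 nmole of a 16-mer random double-stranded DNA library lasted 30 min at room temperature in Tris/NaCl/DTT/glycerol buffer, and was followed by washing, 0.1% formaldehyde crosslinking, proximity ligation, PCR amplification and Illumina NextSeq500 sequencing. Binding signal is the quotient of each hexamer's read frequency for a factor and its frequency for the tag-only sample.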

The target of test [2] is ETV5 (Homo sapiens, UniProt P41161 1-510). The following applies: protein: recombinant; tags: N-terminal GST; dsDNA, one strand shown. In short, it runs like this: as §1
Chain of ETV5 (P41161 whole entry): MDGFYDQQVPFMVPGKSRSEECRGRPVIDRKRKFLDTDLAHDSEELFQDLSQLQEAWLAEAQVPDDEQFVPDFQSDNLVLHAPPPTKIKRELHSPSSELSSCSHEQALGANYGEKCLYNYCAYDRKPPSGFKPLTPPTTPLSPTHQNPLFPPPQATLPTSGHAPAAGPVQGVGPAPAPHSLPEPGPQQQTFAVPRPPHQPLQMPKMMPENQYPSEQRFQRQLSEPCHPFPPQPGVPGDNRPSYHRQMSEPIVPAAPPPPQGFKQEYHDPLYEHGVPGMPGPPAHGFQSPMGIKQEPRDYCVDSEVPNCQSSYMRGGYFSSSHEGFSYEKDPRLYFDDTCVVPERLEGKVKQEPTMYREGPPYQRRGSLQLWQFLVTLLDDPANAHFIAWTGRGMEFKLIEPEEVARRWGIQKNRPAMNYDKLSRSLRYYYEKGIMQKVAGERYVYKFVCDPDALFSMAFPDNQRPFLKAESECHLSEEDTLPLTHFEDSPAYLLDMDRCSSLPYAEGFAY
Test [3] has as its target HSF1 (Homo sapiens, UniProt Q00613 1-529). The settings on record: protein: recombinant; tags: N-terminal GST; chain copies: 3; dsDNA, one strand shown. The method in brief:
as §1

Test [4] concerns the target T2, SPIC (Homo sapiens, UniProt Q8N5J4 1-248).
T2 sequence: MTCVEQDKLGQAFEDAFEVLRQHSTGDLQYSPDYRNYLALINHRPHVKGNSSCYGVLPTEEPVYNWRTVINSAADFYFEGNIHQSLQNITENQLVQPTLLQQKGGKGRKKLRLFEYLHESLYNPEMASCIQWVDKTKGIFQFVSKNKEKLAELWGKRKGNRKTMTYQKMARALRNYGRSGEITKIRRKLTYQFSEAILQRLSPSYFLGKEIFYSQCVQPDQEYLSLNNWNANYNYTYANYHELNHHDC
The settings on record: protein: recombinant; tags: N-terminal GST; dsDNA, one strand shown. The method in brief: as §1

Test [5] has as its target ELF4 (Homo sapiens, UniProt Q99607 1-663). The following applies: protein: recombinant; tags: N-terminal GST; dsDNA, one strand shown. In short, it runs like this:
as §1

In test [6] the target is T3, ELK4 (Homo sapiens, UniProt P28324-2 1-405).
T3 sequence: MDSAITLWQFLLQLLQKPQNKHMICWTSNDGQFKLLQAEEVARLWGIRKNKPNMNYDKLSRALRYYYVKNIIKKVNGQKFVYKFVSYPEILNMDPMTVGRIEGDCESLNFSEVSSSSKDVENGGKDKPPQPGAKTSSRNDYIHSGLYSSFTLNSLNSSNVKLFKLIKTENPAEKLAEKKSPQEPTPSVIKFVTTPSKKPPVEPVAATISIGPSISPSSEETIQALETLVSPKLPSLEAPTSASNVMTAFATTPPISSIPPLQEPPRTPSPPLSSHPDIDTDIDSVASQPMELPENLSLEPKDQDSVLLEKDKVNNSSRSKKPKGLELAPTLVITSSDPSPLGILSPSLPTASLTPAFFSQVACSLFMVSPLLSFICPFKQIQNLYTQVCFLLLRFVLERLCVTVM
The settings on record: protein: recombinant; tags: N-terminal GST; dsDNA, one strand shown. The method in brief:
as §1

In test [7] the target is T4, ETV2 (Homo sapiens, UniProt O00321 1-342).
T4 sequence: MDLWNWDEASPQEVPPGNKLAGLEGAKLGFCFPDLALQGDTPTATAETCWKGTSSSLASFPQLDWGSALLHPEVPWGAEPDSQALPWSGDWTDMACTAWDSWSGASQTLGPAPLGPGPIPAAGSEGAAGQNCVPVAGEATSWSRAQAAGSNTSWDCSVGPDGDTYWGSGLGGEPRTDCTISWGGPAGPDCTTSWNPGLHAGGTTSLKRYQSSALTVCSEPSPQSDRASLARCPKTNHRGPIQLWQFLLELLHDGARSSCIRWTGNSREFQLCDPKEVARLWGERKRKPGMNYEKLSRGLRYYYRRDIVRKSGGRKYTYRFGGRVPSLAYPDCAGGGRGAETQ
The following applies: protein: recombinant; tags: N-terminal GST; dsDNA, one strand shown. The method in brief:
as §1

The target of test [8] is T5, ELF3 (Homo sapiens, UniProt P78545 1-371).
T5 sequence: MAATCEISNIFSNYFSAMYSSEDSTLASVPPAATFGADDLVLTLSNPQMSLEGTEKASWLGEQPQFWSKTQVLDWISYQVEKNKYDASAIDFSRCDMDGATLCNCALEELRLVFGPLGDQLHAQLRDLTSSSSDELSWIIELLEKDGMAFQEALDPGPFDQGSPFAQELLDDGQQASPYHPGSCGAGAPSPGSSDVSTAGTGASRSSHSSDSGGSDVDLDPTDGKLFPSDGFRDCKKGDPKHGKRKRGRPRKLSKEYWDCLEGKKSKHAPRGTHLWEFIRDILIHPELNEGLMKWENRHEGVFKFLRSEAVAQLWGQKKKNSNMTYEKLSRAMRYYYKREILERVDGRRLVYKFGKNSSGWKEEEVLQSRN
The following applies: protein: recombinant; tags: N-terminal GST; dsDNA, one strand shown. The method in brief:
as §1

Test [9] deals with CRX (Homo sapiens, UniProt O43186 1-299). The settings on record: protein: recombinant; tags: N-terminal GST; dsDNA, one strand shown. In short, it runs like this: as §1
Chain of CRX (O43186 whole entry): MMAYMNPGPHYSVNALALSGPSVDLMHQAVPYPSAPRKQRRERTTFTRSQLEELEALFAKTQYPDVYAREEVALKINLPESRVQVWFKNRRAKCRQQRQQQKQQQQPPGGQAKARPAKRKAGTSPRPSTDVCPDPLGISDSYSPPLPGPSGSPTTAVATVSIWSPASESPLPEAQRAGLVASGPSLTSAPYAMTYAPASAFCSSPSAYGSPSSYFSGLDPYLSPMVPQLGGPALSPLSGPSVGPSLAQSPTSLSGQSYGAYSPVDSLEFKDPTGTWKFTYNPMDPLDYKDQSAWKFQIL
Test [10] deals with ETV1 (Homo sapiens, UniProt P50549 1-477). The following applies: protein: recombinant; tags: N-terminal GST; dsDNA, one strand shown. In short, it runs like this:
as §1

In test [11] the target is T6, ERF (Homo sapiens, UniProt P50548 1-548).
T6 sequence: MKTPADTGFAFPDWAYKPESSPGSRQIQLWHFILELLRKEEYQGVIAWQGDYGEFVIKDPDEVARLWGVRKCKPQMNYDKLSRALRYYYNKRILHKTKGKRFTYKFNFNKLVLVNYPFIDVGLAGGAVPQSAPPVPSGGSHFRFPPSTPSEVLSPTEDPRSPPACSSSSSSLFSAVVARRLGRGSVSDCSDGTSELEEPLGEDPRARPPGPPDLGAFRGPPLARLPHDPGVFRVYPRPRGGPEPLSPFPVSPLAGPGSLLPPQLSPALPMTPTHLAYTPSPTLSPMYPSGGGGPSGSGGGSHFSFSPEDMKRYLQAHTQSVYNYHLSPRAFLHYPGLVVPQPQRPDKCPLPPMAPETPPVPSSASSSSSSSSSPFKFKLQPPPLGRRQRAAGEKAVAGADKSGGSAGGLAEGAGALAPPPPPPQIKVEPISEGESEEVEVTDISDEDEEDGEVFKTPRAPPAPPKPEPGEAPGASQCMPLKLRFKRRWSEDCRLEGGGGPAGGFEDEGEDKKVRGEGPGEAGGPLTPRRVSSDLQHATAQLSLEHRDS
The following applies: protein: recombinant; tags: N-terminal GST; dsDNA, one strand shown. The method in brief: as §1

Test [12] addresses T7, ETV3L (Homo sapiens, UniProt Q6ZN32 1-361).
T7 sequence: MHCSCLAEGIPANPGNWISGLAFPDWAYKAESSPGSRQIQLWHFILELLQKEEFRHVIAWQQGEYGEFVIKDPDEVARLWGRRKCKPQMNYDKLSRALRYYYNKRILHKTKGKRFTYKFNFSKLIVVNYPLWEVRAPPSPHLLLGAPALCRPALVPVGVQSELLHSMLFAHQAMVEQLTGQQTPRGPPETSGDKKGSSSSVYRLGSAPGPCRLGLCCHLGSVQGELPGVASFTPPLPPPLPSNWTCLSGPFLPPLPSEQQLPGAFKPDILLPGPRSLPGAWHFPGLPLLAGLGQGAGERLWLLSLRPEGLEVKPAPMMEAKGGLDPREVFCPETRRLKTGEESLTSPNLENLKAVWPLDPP
The settings on record: protein: recombinant; tags: N-terminal GST; dsDNA, one strand shown. In short, it runs like this:
as §1

For test [13], the target named is T8, ETS2 (Homo sapiens, UniProt P15036 1-469).
T8 sequence: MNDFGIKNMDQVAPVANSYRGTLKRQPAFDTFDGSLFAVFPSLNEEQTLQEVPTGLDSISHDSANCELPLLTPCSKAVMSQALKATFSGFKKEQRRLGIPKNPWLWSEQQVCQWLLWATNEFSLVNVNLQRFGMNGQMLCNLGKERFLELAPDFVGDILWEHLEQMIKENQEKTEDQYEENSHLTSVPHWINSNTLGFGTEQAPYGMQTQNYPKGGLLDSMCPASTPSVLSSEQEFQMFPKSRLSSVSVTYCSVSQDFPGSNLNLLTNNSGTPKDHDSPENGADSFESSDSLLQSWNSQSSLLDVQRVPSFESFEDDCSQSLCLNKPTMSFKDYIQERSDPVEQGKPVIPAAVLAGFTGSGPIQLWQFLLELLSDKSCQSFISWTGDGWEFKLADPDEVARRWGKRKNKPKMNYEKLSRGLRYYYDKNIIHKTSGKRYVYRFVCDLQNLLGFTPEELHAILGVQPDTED
The following applies: protein: recombinant; tags: N-terminal GST; dsDNA, one strand shown. In short, it runs like this:
as §1

In test [14] the target is T9, SPDEF (Homo sapiens, UniProt O95238 1-335).
T9 sequence: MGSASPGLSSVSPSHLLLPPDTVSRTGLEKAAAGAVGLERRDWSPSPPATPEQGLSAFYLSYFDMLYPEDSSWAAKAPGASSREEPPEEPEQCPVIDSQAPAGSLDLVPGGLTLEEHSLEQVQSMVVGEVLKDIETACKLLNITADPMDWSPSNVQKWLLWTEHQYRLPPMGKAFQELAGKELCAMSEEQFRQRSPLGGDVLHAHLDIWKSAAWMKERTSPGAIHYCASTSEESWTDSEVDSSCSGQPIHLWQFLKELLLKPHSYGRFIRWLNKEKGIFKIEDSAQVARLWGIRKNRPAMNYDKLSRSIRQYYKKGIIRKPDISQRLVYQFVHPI
The following applies: protein: recombinant; tags: N-terminal GST; dsDNA, one strand shown. In short, it runs like this:
as §1

For test [15], the target named is T10, ETV7 (Homo sapiens, UniProt Q9Y603 1-341).
T10 sequence: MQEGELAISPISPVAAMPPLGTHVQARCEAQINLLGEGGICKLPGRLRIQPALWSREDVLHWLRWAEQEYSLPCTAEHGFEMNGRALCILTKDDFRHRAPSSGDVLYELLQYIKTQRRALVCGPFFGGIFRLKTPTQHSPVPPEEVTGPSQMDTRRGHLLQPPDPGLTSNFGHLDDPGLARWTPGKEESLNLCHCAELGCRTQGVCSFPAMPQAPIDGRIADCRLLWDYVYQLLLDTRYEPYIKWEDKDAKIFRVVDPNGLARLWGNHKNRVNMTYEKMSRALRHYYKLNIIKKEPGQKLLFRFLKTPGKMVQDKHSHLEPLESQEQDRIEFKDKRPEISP
The following applies: protein: recombinant; tags: N-terminal GST; dsDNA, one strand shown. The method in brief: as §1

Test [16] has as its target T11, ELF5 (Homo sapiens, UniProt Q9UKW6-2 1-255).
T11 sequence: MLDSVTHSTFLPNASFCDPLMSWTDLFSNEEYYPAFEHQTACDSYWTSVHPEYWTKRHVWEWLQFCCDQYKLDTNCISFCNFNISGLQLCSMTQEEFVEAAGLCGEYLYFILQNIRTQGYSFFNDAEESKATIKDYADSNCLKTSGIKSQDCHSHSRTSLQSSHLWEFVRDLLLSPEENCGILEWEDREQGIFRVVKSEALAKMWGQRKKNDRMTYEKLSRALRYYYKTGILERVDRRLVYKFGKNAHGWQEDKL
The following applies: protein: recombinant; tags: N-terminal GST; dsDNA, one strand shown. The method in brief:
as §1

Test [17] has as its target T12, ETV3 (Homo sapiens, UniProt P41162-2 1-143).
T12 sequence: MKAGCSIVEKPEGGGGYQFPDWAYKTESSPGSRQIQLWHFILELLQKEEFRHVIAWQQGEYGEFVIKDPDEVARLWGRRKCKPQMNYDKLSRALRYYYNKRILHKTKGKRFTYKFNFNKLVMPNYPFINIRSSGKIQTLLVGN
The following applies: protein: recombinant; tags: N-terminal GST; dsDNA, one strand shown. In short, it runs like this:
as §1

Test [18] addresses ETV6 (Homo sapiens, UniProt P41212 1-452). The following applies: protein: recombinant; tags: N-terminal GST; dsDNA, one strand shown. The method in brief: as §1

Chain of HSF1 (Q00613 whole entry): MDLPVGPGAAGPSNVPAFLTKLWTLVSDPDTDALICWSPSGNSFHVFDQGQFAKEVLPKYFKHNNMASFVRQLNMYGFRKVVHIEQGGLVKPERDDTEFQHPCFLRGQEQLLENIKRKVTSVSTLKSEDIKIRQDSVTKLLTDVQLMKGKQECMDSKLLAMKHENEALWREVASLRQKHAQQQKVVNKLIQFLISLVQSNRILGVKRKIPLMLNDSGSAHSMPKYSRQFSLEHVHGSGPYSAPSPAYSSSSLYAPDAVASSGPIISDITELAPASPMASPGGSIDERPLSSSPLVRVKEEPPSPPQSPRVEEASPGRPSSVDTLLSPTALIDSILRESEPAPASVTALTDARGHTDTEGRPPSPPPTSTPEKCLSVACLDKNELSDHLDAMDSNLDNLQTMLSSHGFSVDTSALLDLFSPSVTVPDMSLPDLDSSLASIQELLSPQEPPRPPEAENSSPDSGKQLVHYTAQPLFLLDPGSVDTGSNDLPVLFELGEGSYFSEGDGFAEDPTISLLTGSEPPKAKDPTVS
Chain of ETV1 (P50549 whole entry): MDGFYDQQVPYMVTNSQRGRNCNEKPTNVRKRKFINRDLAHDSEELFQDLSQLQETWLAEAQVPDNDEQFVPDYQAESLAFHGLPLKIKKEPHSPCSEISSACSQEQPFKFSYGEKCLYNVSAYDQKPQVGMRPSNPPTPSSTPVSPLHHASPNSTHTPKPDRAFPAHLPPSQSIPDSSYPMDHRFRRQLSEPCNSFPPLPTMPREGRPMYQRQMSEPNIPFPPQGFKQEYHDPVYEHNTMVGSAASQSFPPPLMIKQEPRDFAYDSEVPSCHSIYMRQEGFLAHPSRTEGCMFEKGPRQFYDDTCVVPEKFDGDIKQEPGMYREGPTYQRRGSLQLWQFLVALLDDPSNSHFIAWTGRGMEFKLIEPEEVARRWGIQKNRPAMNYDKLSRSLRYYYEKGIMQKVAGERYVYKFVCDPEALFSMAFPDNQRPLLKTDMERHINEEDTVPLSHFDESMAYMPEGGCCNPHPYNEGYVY
Chain of ETV6 (P41212 whole entry): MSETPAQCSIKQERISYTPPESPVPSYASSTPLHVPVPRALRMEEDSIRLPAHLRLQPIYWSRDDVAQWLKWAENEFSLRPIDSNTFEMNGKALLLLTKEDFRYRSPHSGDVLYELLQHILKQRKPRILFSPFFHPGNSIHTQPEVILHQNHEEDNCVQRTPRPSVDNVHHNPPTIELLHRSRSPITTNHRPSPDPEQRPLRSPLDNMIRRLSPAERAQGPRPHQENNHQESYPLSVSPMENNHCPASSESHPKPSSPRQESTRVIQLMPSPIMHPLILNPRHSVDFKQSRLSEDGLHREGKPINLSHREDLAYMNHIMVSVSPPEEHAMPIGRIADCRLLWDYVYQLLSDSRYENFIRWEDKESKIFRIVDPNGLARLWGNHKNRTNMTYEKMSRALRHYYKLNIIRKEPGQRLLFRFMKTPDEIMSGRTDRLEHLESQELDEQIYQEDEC
Chain of ELF4 (Q99607 whole entry): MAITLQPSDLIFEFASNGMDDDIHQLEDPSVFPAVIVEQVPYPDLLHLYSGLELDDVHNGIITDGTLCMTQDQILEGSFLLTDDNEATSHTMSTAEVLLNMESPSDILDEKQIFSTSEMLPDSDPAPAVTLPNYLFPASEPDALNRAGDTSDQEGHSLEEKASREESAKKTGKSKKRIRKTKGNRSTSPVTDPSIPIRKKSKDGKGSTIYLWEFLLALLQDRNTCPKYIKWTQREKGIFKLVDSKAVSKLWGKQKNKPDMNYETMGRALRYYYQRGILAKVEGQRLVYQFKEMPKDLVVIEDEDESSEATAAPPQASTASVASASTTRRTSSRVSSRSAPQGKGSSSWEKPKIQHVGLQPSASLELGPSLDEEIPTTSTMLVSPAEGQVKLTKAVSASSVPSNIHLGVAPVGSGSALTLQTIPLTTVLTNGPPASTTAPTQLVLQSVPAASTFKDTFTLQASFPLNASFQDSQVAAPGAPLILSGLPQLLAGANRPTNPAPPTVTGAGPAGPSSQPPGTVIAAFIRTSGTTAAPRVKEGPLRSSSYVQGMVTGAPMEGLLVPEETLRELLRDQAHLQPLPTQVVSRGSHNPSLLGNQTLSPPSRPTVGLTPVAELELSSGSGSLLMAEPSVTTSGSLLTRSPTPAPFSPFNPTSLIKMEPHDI

Take TTTAAG: the binding signal in test [1] is 1.31 fold enrichment (6-mer frequency, TF over GST control); in test [2], 1.34 fold enrichment (6-mer frequency, TF over GST control); in test [3] it was 1.87 fold enrichment (6-mer frequency, TF over GST control); in test [4] it was 1.47 fold enrichment (6-mer frequency, TF over GST control); in test [5], 1.29 fold enrichment (6-mer frequency, TF over GST control); in test [6] it was 1.22 fold enrichment (6-mer frequency, TF over GST control). Also, the binding signal was 1.38 fold enrichment (6-mer frequency, TF over GST control) in test [7]; 1.28 fold enrichment (6-mer frequency, TF over GST control) in test [8]; 2.81 fold enrichment (6-mer frequency, TF over GST control) in test [9]; 1.28 fold enrichment (6-mer frequency, TF over GST control) in test [10]; 1.3 fold enrichment (6-mer frequency, TF over GST control) in test [11]; 1.26 fold enrichment (6-mer frequency, TF over GST control) in test [12]. The binding signal in [13] was 1.36 fold enrichment (6-mer frequency, TF over GST control); in [14] it was 1.44 fold enrichment (6-mer frequency, TF over GST control); in [15], 1.33 fold enrichment (6-mer frequency, TF over GST control); in test [16], 1.32 fold enrichment (6-mer frequency, TF over GST control); in test [17] it was 1.24 fold enrichment (6-mer frequency, TF over GST control); in test [18], 1.26 fold enrichment (6-mer frequency, TF over GST control).
